“And” between values parts separate entries of the source, which are not always exact repeats. Equal entries are not always repeated. Results filed as inconclusive are left out. Where a call stands in place of a potency, no number is given. More than one record can exist for a structure, and the calls need not agree. The source made the active and inactive calls. The call rests on the fitted dose curve; in most records, active means well fitted curve in the direction sought with a large enough effect in the repeat runs; inconclusive means weak or mixed curves; inactive means no such curve, though single readings can be large; an effect the other way counts as inactive or inconclusive.
molecular target: Cytochrome P450 1A2 (Homo sapiens) (UniProt P05177); assay: Cytochrome P450 Family 1 Subfamily A Member 2 (CYP1A2) small molecule antagonists: luciferase reporter qHTS assay (AID 1671199); conditions: P450-Glo CYP1A2 enzyme, luciferin luminescence, 1 h; series mostly up to 115 µM; activity change, negative = inhibition: at the top concentration; further: potency means the concentration at half of the fitted maximal effect
Sequence (P05177 whole entry, looked up): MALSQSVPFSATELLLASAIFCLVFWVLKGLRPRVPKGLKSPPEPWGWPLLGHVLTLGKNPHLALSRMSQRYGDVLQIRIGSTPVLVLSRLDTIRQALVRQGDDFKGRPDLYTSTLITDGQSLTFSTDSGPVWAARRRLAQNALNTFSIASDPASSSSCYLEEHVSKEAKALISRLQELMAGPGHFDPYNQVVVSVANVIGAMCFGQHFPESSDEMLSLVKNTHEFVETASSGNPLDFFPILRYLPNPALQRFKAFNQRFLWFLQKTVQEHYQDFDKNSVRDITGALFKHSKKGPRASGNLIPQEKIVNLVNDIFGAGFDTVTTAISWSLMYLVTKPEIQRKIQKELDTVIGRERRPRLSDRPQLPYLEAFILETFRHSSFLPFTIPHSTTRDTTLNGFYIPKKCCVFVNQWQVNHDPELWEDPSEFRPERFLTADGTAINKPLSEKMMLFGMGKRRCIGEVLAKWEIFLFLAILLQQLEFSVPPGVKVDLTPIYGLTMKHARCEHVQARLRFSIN
Method in brief: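 Enzymatic CYP1A2 assay, human, luminescent: 10 min compound–enzyme–substrate preincubation, 1 h NADPH-dependent turnover, 20 min detection step, room temperature throughout. Reduced light indicates lower CYP1A2 activity.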
Further: nearly all actives have a fitted effect of over 50% in size.

Structure (SMILES)	Potency	activity change, negative = inhibition
CC(=O)c1ccc(S(=O)(=O)NC(=O)NC2CCCCC2)cc1	inactive	
CC1=C(/C=C/C(C)=C/C=C/C(C)=C/C(=O)O)C(C)(C)CCC1	inactive	
Cc1cccc(C)c1O	36.1 µM (active)	
CCCCOCCOCCOC(C)=O	inactive	
C#C[C@]1(O)CC[C@H]2[C@@H]3CCC4=CC(=O)CC[C@@H]4[C@H]3CC[C@@]21CC	inactive	
C=C(C)C(N)=O		-17.2% (inactive)
CCn1cc(C(=O)O)c(=O)c2ccc(C)nc21	inactive	
CC(=O)Oc1ccccc1C(=O)O	inactive and 24.5 µM (active)	
CO[C@H]1C=CO[C@@]2(C)Oc3c(C)c(O)c4c(O)c(c(/C=N/N5CCN(C)CC5)c(O)c4c3C2=O)NC(=O)/C(C)=C\C=C[C@H](C)[C@H](O)[C@@H](C)[C@@H](O)[C@@H](C)[C@H](OC(C)=O)[C@@H]1C	inactive	
CC(=O)/C=C/C1=C(C)CCCC1(C)C		-7.02% (inactive)
NCCNc1cccc2ccccc12	632 nM (active) and 778 nM (active) and 723 nM (active)	
CCCCCCCC(=O)OCC(O)CO (stereo unspecified)		6.93% [at 53 µM] (inactive)
C#C[C@]1(O)CC[C@H]2[C@@H]3CCc4cc(O)ccc4[C@H]3CC[C@@]21C	inactive and 17.4 µM (active)	
CC(C)Cc1ccc(C(C)C(=O)O)cc1 (stereo unspecified)	inactive	

molecular target: Voltage-gated inwardly rectifying potassium channel KCNH2 (Homo sapiens) (UniProt Q12809); assay: Human Ether-a-go-go-Related Gene (hERG) channel small molecule antagonists: fluorescence cell-based qHTS assay (AID 1671200); conditions: hERG-U2OS cells, FluxOR thallium flux fluorescence; series mostly up to 76.8 µM; activity change, negative = inhibition: at the top concentration;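 further: hERG-expressing U2OS cells given a thallium stimulus after FluxOR II dye loading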
Sequence (Q12809 whole entry, looked up): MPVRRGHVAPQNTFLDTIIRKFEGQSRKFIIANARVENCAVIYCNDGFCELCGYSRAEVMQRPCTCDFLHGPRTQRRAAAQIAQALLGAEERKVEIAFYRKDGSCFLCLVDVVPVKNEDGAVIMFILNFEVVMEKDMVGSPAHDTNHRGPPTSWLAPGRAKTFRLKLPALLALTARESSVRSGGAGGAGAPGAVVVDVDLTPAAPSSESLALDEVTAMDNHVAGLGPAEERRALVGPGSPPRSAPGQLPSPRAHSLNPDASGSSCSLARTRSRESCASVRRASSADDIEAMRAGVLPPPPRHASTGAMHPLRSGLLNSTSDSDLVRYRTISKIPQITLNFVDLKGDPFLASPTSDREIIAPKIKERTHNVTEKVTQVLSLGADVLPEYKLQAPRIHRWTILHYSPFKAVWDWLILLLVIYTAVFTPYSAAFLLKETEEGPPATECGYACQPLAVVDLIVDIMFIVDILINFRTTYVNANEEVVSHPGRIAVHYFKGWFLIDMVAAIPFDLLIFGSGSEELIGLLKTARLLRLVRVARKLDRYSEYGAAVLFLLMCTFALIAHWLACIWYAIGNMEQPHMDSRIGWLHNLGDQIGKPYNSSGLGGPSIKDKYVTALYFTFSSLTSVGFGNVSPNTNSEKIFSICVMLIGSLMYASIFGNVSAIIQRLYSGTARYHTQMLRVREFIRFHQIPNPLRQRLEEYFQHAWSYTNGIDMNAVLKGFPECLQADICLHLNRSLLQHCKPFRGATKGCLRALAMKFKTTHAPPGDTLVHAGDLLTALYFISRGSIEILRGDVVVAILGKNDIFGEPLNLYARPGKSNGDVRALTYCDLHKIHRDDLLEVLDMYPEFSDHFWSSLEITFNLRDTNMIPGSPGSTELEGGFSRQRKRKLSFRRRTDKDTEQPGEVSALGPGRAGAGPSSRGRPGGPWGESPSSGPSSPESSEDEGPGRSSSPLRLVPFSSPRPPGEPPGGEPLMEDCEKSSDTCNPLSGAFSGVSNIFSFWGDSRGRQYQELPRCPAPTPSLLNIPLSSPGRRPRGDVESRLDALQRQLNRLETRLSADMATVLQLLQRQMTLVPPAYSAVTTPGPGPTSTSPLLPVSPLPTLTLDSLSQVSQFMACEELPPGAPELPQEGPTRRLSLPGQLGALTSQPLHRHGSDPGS
Method in brief: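 In this thallium-flux screen, overnight-cultured U2OS cells bearing the channel are dye-loaded in darkness for an hour, rested 10 min at room temperature, and then monitored kinetically at 480/540 nm for two minutes post-stimulus.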

Structure (SMILES)	Potency	activity change, negative = inhibition
NC(=O)NO	inactive	
CC(=O)c1ccc(S(=O)(=O)NC(=O)NC2CCCCC2)cc1	inactive	
Cc1cccc(C)c1O	inactive	
CCOC(=O)C(C)(C)Oc1ccc(Cl)cc1	inactive	
CCCCOCCOCCOC(C)=O	inactive	
Cc1c(N(C)CS(=O)(=O)O)c(=O)n(-c2ccccc2)n1C	inactive	
C[C@]12C=CC(=O)C=C1CC[C@@H]1[C@@H]2C(=O)C[C@@]2(C)[C@H]1CC[C@]2(O)C(=O)CO	inactive	
CCc1cc(C(N)=S)ccn1	inactive	
CC(=O)CCC(C)C	inactive	
C[C@]12CC[C@@H]3c4ccc(O)cc4CC[C@H]3[C@@H]1CCC2=O	inactive	
CC(C)(C)CC(C)(C)c1ccc(O)c(-n2nc3ccccc3n2)c1		-14.7% (inactive)
C#C[C@]1(O)CC[C@H]2[C@@H]3CCC4=CC(=O)CC[C@@H]4[C@H]3CC[C@@]21CC	inactive	
C=C(C)C(N)=O	inactive	
Cn1cnc2c1c(=O)[nH]c(=O)n2C	inactive	
CCn1cc(C(=O)O)c(=O)c2ccc(C)nc21	inactive	
CC(=O)Oc1ccccc1C(=O)O	inactive	
Nc1ccc(N=Nc2ccccc2)c(N)n1		1.07% [at 35.3 µM] (inactive)
CO[C@H]1C=CO[C@@]2(C)Oc3c(C)c(O)c4c(O)c(c(/C=N/N5CCN(C)CC5)c(O)c4c3C2=O)NC(=O)/C(C)=C\C=C[C@H](C)[C@H](O)[C@@H](C)[C@@H](O)[C@@H](C)[C@H](OC(C)=O)[C@@H]1C	inactive	
CC(=O)/C=C/C1=C(C)CCCC1(C)C	inactive	
COc1cc2c(c(OC)c1OC)-c1ccc(OC)c(=O)cc1[C@@H](NC(C)=O)CC2	inactive	
NCCNc1cccc2ccccc12		-8.52% [at 35.3 µM] (inactive)
CCCCCCCC(=O)OCC(O)CO (stereo unspecified)	inactive	
CC(C)=CCC/C(C)=C/CO	inactive	
NC(N)=NC(N)=NCCc1ccccc1	inactive	
CC1=NN(c2ccccc2)C(=O)C1	inactive	
C[C@]12C[C@H](O)[C@H]3[C@@H](CCC4=CC(=O)CC[C@@]43C)[C@@H]1CC[C@@H]2C(=O)CO	inactive	
C#C[C@]1(O)CC[C@H]2[C@@H]3CCc4cc(O)ccc4[C@H]3CC[C@@]21C	inactive	
N[C@@H](Cc1c[nH]c2ccccc12)C(=O)O	inactive	
CC(C)Cc1ccc(C(C)C(=O)O)cc1 (stereo unspecified)	inactive	

molecular target: Cytochrome P450 3A4 (Homo sapiens) (UniProt P08684); assay: Cytochrome P450 Family 3 Subfamily A Member 4 (CYP3A4) small molecule antagonists: luciferase reporter qHTS assay (AID 1671201); conditions: P450-Glo CYP3A4 enzyme, luciferin luminescence, 1 h; series mostly up to 115 µM; activity change, negative = inhibition: at the top concentration; further: potency means the concentration at half of the fitted maximal effect
Sequence (P08684 whole entry, looked up): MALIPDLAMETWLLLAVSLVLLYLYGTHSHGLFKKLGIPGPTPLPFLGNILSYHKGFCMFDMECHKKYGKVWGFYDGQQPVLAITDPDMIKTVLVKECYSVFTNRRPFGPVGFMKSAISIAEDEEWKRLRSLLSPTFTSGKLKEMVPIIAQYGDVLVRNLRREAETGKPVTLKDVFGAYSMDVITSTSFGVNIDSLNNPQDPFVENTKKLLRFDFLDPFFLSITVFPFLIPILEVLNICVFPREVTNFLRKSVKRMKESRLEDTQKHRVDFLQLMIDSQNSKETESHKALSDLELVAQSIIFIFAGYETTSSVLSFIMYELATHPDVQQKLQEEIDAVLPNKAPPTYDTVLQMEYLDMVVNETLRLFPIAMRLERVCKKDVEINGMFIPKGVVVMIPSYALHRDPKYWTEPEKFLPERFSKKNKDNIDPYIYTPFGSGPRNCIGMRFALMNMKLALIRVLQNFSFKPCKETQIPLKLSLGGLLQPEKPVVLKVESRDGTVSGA
Method in brief: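 CYP3A4 activity was followed with a P450-Glo proluciferin substrate. Test compounds in DMSO were preincubated 10 min; NADPH regeneration then ran 1 h, and light output was read 20 min after detection reagent.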

Structure (SMILES)	Potency	activity change, negative = inhibition
CC(=O)c1ccc(S(=O)(=O)NC(=O)NC2CCCCC2)cc1	inactive	
CC1=C(/C=C/C(C)=C/C=C/C(C)=C/C(=O)O)C(C)(C)CCC1	35.6 µM (active) and 28.2 µM (active)	
Cc1cccc(C)c1O	inactive	
CCCCOCCOCCOC(C)=O	inactive	
Cc1c(N(C)CS(=O)(=O)O)c(=O)n(-c2ccccc2)n1C	inactive	
CC(=O)CCC(C)C	inactive	
CC(C)(C)CC(C)(C)c1ccc(O)c(-n2nc3ccccc3n2)c1	inactive	
C=C(C)C(N)=O	inactive	
CCn1cc(C(=O)O)c(=O)c2ccc(C)nc21	inactive	
CC(=O)Oc1ccccc1C(=O)O	inactive	
CC(=O)/C=C/C1=C(C)CCCC1(C)C	35.6 µM (active)	
NCCNc1cccc2ccccc12	31.7 µM (active) and inactive	
CCCCCCCC(=O)OCC(O)CO (stereo unspecified)	inactive	
NC(N)=NC(N)=NCCc1ccccc1	inactive	
CC1=NN(c2ccccc2)C(=O)C1	inactive	
C[C@]12C[C@H](O)[C@H]3[C@@H](CCC4=CC(=O)CC[C@@]43C)[C@@H]1CC[C@@H]2C(=O)CO		7.83% [at 52.9 µM] (inactive)
N[C@@H](Cc1c[nH]c2ccccc12)C(=O)O	inactive	
CC(C)Cc1ccc(C(C)C(=O)O)cc1 (stereo unspecified)	inactive	

Source: PubChem BioAssay (Tox21)
